Rows were chosen to be rich in hits. Some 3.4% of all compounds tested hit in one or more screens of this group.
TEAD-YAP inh – TEAD-YAP interaction inhibition. HEK-TIYL cells, TEAD-Gal4/YAP UAS-luciferase luminescence. inhibition, % at 9.12 µM. 640,000 tested, 1.4% active. AID 1259422; in the data active = inhibition above about 32%;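 note: 0% = median of test compound wells and 100% = reference inhibitor wells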
FBW7 activator – human FBW7 E3 ligase activation, primary screen; Q969H0; AlphaScreen FBW7–phospho-cyclin E peptide binding, activator screen; normalized activity (activation), % at 26.1 µM; 650,000 tested, 0.13% active; AID 1259310; in the data active = normalized activity above about 1.9%;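 note: purified mutant Fbw7 with reduced substrate affinity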
MITF inh – inhibitors of human MITF. AlphaScreen MITF homodimerization, bead proximity signal. inhibition, % at 2.6 µM. 650,000 tested, 0.91% active. O75030; in the data active = inhibition above about 50%;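 note: 0% = vehicle wells with protein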
GPR151 activ – human GPR151 activation. Q8TDV0. PathHunter beta-arrestin GPR151 cells, luminescence. activation, % at 11.2 µM. 650,000 tested, 1% active. AID 1508602; in the data active = activation above about 4.9%;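 note: 0% = median of compound wells and 100% = cells with positive control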
Target sequence (Q8TDV0 whole entry, looked up): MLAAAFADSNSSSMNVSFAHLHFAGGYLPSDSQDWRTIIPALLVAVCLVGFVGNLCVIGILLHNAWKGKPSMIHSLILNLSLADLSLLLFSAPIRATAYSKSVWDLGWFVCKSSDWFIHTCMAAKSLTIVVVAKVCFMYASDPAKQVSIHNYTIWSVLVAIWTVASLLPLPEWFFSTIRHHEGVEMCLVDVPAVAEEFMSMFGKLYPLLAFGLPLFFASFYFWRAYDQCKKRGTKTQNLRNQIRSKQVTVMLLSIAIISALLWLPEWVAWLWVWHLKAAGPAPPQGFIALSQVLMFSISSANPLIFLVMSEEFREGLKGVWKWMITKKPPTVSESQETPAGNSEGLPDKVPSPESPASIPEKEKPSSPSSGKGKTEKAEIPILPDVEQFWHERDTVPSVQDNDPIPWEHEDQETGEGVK
An asterisk follows results filed as active; . = not tested or not shown; ! = not active in a repeat.

SMILES	TEAD-YAP inh	FBW7 activator	MITF inh	GPR151 activ
Cc1cc(C)c(OCC(=O)N/N=C/c2cccs2)c(C)c1	8.7	0.2	11.3	0.1
CCOC(=O)c1c(-c2ccc(OC)cc2)csc1NC(=O)CSc1ncn[nH]1	34.5*	-0.1	4.0	2.7
CCOc1ccc(NCC(=O)N/N=C/c2cc(Br)ccc2O)cc1	12.7	-0.1	3.7	-1.2
COC(=O)C(C)(C)NC(=O)Nc1ccc(Cl)cc1	-0.9	0.8	0.6	4.1
O=C(NNC1=NCCC1)c1ccc(Br)cc1	-4.5	-0.1	4.8	0.3
Nc1nc2cc3c(cc2cc1C(=O)Nc1ccccc1)OCO3	42.2*	0.1	6.1	-0.5
COc1ccc(NC(=O)c2ccc3c(=O)n(-c4ccccc4)c(=S)[nH]c3c2)c(OC)c1	0.3	0.0	14.6	2.1
COc1ccc(-c2cc(=O)oc3c(OC)c(OC)ccc23)cc1	55.6*	0.0	-3.3	-1.4
CCOC(=O)C1=C(C)NC(=O)NC1c1ccc(-c2ccc(OC)cc2[N+](=O)[O-])o1 (configuration not stated)	-3.2	-0.1	-2.7	-0.6
Cc1cccc(CN2CCN(C(=O)CCl)CC2)c1	37.8*	0.0	1.6	1.9
Cc1ccc2ncnc(NC3CCCCC3)c2c1	36.7*	0.4	31.6	-1.3
O=C(N/N=C/c1ccc2ccccc2c1)c1ccc(O)cc1O	36.6*	-0.1	-6.7	2.5
CCOc1ccc(Nc2nc(-c3c(C)nc4ccccn34)cs2)cc1	70.3*	0.7	2.9	-0.1
CCOC(=O)c1c(C)[nH]c(C2=NNC(=NC3CC3)SC2)c1C	78.1*	0.3	4.5	0.5
C=CCNC(=O)CN1CCC(O)(c2ccccc2)CC1	8.0	1.0	15.5	-1.2
CCC(=O)NC(c1ccc(OC)c(OC)c1)c1cc(Cl)c2cccnc2c1O (configuration not stated)	46.2*	0.0	27.8	0.4
CCC(=O)Nc1ccc(C2=NNC(=NC3CC3)SC2)cc1	50.8*	-0.1	-2.0	-2.9
O=C1NC(=O)N(Cc2ccco2)C(=O)/C1=C\C=C\c1ccccc1	6.2	0.0	54.1*	0.0
CC(C)(C)C(=O)/C=C(/N)c1ccccn1	-6.8	0.0	-15.0	0.4
COc1ccc(C2CC(c3c(O)cc(C)oc3=O)=Nc3ccccc3S2)cc1O (configuration not stated)	62.5*	-0.2	6.9	-2.1
COc1cc(Nc2nc(Nc3ccc(N4CCOCC4)cc3)c3[nH]cnc3n2)cc(OC)c1OC	63.9*	0.1	12.6	-3.8
NS(=O)(=O)c1cccc(NS(=O)(=O)c2cc(C(F)(F)F)ccc2Cl)c1	1.2	0.0	-9.6	-1.0
CC(C)n1cnc2c(Nc3ccc4c(c3)OCO4)nc(Nc3ccc(-n4ccnc4)cc3)nc21	39.3*	-0.2	5.6	-0.8
O=C(O)c1ccc(N/N=C/c2cccnc2)cc1	32.6*	0.0	2.4	-7.7
Cc1cc(C)nc(Nc2ccc(Oc3ccccc3)cc2)n1	45.6*	-0.2	6.8	-1.7
SMILES	TEAD-YAP inh	FBW7 activator	MITF inh	GPR151 activ
Nc1nnc(SCC(=O)OCC(=O)Nc2ccc(Br)cc2)s1	15.6	0.1	4.6	0.3
COc1ccccc1/C=C/CN1CCN(Cc2ccccc2)CC1	-2.0	0.1	37.9	-0.5
Cc1ccc(-c2cccc3cnc(Nc4ccc(-n5cnc(-c6ccccn6)n5)cc4)nc23)cn1	27.7	5.7*	28.2	-0.3
c1nc(NC2CC2)c2[nH]c(Nc3ccc(N4CCOCC4)cc3)nc2n1	34.7*	0.0	17.5	-2.6
C=CCn1c(=NC(=O)c2ccccc2[N+](=O)[O-])sc2cc(NC(C)=O)ccc21	48.5*	0.0	4.1	0.4
COc1ccc(Cl)cc1Nc1ncnc2c1cnn2-c1ccccc1	-14.6	0.1	9.6	0.0
CCOc1ccc(Nc2ncnc3c2cnn3-c2ccc(C)cc2)cc1	1.6	0.6	4.4	0.3
Cc1[nH]n(-c2ccccc2)c(=O)c1C(=O)c1cccc(Br)c1	59.2*	0.1	12.0	1.3
Cc1ccc(S(=O)(=O)NCc2ccccc2)cc1	.	0.1	6.5	-1.3
COc1cccc(C2(O)CSC3=C(C#N)C(c4cccc(Cl)c4)CC(=O)N32)c1 (configuration not stated)	67.4*	0.3	24.4	0.3
c1cc(-n2cnc3c(Nc4ccc(N5CCOCC5)cc4)nc(N4CCC(N5CCOCC5)CC4)nc32)cs1	36.8*	-0.4	8.4	-2.8
Cc1ccc2c(c1)C1(NN=C(c3ccccc3O)S1)C(=O)N2 (configuration not stated)	53.8*	0.0	2.7	-0.3
CCOC(=O)C1=C(C)N(c2ccc(Br)cc2)C(=O)/C1=C\c1cc(OC)c(OC)c(OC)c1	2.9	-0.1	-2.4	0.1
Cc1ccc(Nc2nc(CSc3nnc(N)s3)cs2)cc1	43.9*	-0.1	6.7	0.0
O=C(c1ccco1)N1CCN(C(=O)C2CCCCC2)CC1	-3.5	0.0	15.2	0.8
CCN(CC)c1ccc(/C=N\Nc2ncc(F)c(N3CCOCC3)n2)c(O)c1	37.3*	-0.6	61.8*	0.0
O=[N+]([O-])c1ccc(Oc2ccc(S(=O)(=O)Nc3ccc4c(c3)OCCO4)cc2)cc1	43.4*	-0.1	-15.9	1.1
CN1CCN(Cc2cccn2-c2nccs2)CC1CCO (configuration not stated)	6.2	0.2	17.9	-0.8
CC(=O)Oc1cccc(N2C(=O)C3C(C2=O)C2(C)c4ccccc4C3(C)c3ccccc32)c1 (configuration not stated)	4.3	-0.1	2.7	0.8
C=CCOc1ccccc1CNc1nc(C)c(-c2ccn(C)n2)s1	-2.5	-0.1	5.9	0.5
COc1cccc(OC)c1C(=O)N1CCC(C2(CCC(C)C)NC(=O)NC2=O)CC1 (configuration not stated)	1.7	0.0	-0.8	-0.9
Cc1ccc(-n2c(SCc3cccc(C)c3)nc3[nH]ncc3c2=O)cc1	4.2	0.6	18.9	0.1
Cc1ccccc1NC(=O)CN1CCN(Cc2ccccc2)CC1	-1.9	0.4	12.4	-0.5
COc1ccc(CN2CCC(CNC(=O)C3CCCN(c4cnccn4)C3)CC2)cc1 (configuration not stated)	1.7	0.2	-11.2	1.2
O=C(N/N=C\C(Br)=C\c1ccccc1)c1ccccn1	-0.4	-0.5	-5.3	-2.2
COc1cc(Br)cc(/C=N/NC(=O)c2ccccc2)c1O	71.5*	-0.2	8.6	-0.9
COc1cc(-c2nc(Nc3ccc(C)c(Cl)c3)c3ccccc3n2)cc(OC)c1OC	51.7*	0.4	1.2	0.3
Cc1cccc(NC(=O)c2ccc(N)cc2)n1	61.4*	-0.1	9.7	-5.6
O=C1N[C@@H](CC2CCCCC2)C(=O)N2CCN(C(=O)c3cc(F)c(F)cc3F)C[C@H]12	1.9	0.2	4.7	0.1

Assay outcomes deposited in PubChem by The Scripps Research Institute Molecular Screening Center.
